Screens: PubChem, several laboratories
Beta cell apopt – blocks beta cell apoptosis; INS-1E cytokine-induced death, ATP luminescence, 48 h; percent of positive-control rescue, neutral wells zero; protection from apoptosis, % (concentration not given with the values); hit rate 0.8% among 300,000; AID 435005;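 active means Every replicate reaches about 75%, or at least half do and their mean reaches it too, limit read from the data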;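 further: 0% = cytokine-treated negative control wells and 100% = positive control rescue; higher means more ATP so stronger rescue from cytokine killing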
697 NFkB inh – lowers PMA/ionomycin-induced NF-kB signal in 697 B cells. hit rate 0.33% among 330,000. inhibition, % at 4 µM. AID 435022. 697 B-cell NF-kB luciferase reporter, 16 h; in the data active means inhibition above about 35%
Gli-Sufu antag – antagonists of Gli-Sufu signaling; Sufu-KO-LIGHT fibroblasts, Gli luciferase reporter luminescence; inhibition, % at 5 µM; hit rate 0.74% among 340,000;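 active means inhibition above about 55%, limit read from the data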;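 further: 0% = DMSO-treated cells and 100% = wells with medium but no cells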
Jurkat NFkB inh – lowers PMA/ionomycin-induced NF-kB signal in Jurkat cells; PMA/ionomycin-induced NF-kB luciferase reporter, luminescence; inhibition, % at 4 µM; hit rate 0.53% among 330,000; in the data active means inhibition above about 50%
Gli antag conf – confirmation of Gli-SUFU pathway antagonists | inhibition, % at 5 µM | shares compounds with Gli-Sufu antag | Sufu-KO-LIGHT cells, Gli luciferase reporter, luminescence | hit rate 40% among 2,500;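 active means mean inhibition at 5 µM reaching about 45%, limit read from the data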;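 further: plate controls were DMSO-treated cells for no effect and wells lacking cells for full effect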
SufuKO cytotox – counter-screen for Gli-SUFU antagonists: cytotoxicity. shares compounds with Gli-Sufu antag. Sufu-KO-LIGHT cells cytotoxicity, ATP luminescence. cytotoxicity, % at 5 µM. hit rate 32% among 2,500. AID 651994;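 active means mean cytotoxicity at 5 µM above about 25%, limit read from the data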;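 further: cells exposed to compound overnight for roughly 16 to 18 hours; plate controls were DMSO wells with cells for no effect and medium without cells for full effect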
Wnt3a counter – Wnt3a reporter inhibition counter-screen. shares compounds with Gli-Sufu antag. Wnt-LIGHT cells, Wnt3a-driven luciferase reporter, luminescence. inhibition, % at 6.25 µM. hit rate 20% among 2,500;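 active means mean inhibition above about 25%, limit read from the data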
Starred values were filed as active, the others as inactive; / = no result shown. Shown are actives, neighbours in structure and some others; about 1.8% of the full set was active somewhere.

SMILES | Beta cell apopt | 697 NFkB inh | Gli-Sufu antag | Jurkat NFkB inh | Gli antag conf | SufuKO cytotox | Wnt3a counter
O=C(Nc1ccncc1)c1ccc(-c2ccccc2)cc1 | 1 | -1 | 58* | 35 | 55* | 23 | -84
Cc1csc(NC(=O)c2cc3c(s2)CCC3)n1 | 8 | 18 | 62* | -85 | -62 | 12 | -1
O=C(NN=C1CCCC1)c1ccc(O)cc1 | / | 5 | 51 | 0 | 21 | 16 | 9
CC(C)Cn1c(N)c(C(=O)COC(=O)C2CCCCC2)c(=O)n(C)c1=O | -2 | 5 | 7 | 1 | / | / | /
CN1CCC(=C2c3ccccc3CC(=O)c3sccc32)CC1 | -9 | -6 | 10 | -2 | 24 | 5 | 7
CCOc1ccc(Cl)cc1CNc1nnnn1C | 1 | 2 | 51 | -10 | 16 | 15 | -1
O=c1c2ccccc2c2ccccc2c(=O)n1Cc1cccnc1 | -6 | 8 | 59* | -2 | 7 | 11 | -6
Brc1ccc(-c2c[n+]3c(n2-c2ccccc2)SCC3)cc1 | 49 | -35 | 63* | 9 | 60* | 25* | -4
COc1ccc(CNCCC(c2ccc(OC)cc2)c2ccccc2OC)cc1 (stereo not drawn) | 6 | -18 | 23 | 0 | / | / | /
C=C(C)COc1ccc(-c2[nH]ncc2-c2ccccc2OC)c(O)c1 | 0 | -31 | -1 | 16 | / | / | /
O=C(Cc1ccc(Cl)cc1Cl)Nc1ccncc1 | 1 | -1 | 51 | 32 | 43 | 16 | 22
N#CCSc1nnc(-c2ccc(S(=O)(=O)N3CCOCC3)cc2)n1CC1CCCO1 (stereo not drawn) | 2 | 5 | 94* | 6 | 30 | 2 | 10
COc1ccc(-c2c[n+]3c(n2-c2ccccc2)SCC3)cc1 | / | 18 | 76* | 39 | 80* | 25* | 42*
O=C(OCC(=O)N1CCN(Cc2ccccc2)CC1)c1ccc(Cl)cc1 | 1 | 1 | 0 | -6 | / | / | /
CCc1ccc(S(=O)(=O)/N=C2\C=C(Nc3cccc(C(=O)O)c3)C(=O)c3ccccc32)cc1 | 52 | -35 | -18 | 3 | / | / | /
Cc1ccc(C)c(N(C)S(=O)(=O)c2cccc3nsnc23)c1 | -2 | -28 | 5 | 10 | / | / | /
Cc1ccccc1COC(=O)c1cc([N+](=O)[O-])ccc1N1CCOCC1 | -2 | 1 | -16 | 35 | / | / | /
CCCn1c(Sc2nc3c(c(=O)[nH]c(=O)n3C)n2CCC)nc2c1c(=O)[nH]c(=O)n2C | -7 | -4 | 99* | 1 | 9 | 2 | -4
CN1/C(=C\C(=S)Nc2ccccc2)C(C)(C)c2ccccc21 | 120* | -9 | 65* | -11 | 74* | 16 | 28*
CCc1cc(=O)[nH]c(SCc2cccnc2)n1 | 0 | 17 | -5 | -12 | / | / | /
CCCCn1c(=O)[nH]c(=O)c2c1nc(-c1ccc(-c3ccccc3)cc1)n2C | 6 | 4 | 53 | 4 | 33 | 12 | -11
COc1ccc(S(=O)(=O)N2CCCCCC2)cc1NC(=O)Cc1cc(OC)c(OC)c(OC)c1 | 4 | -21 | 2 | 4 | / | / | /
COc1ccc(C(O)Cn2ccsc2=NC(C)=O)cc1 (stereo not drawn) | / | -39 | 46 | -8 | / | / | /
CN(CC(=O)Nc1ccc(Cl)c(Cl)c1)C(=O)C1CCCC1 | 3 | 10 | -9 | -11 | / | / | /
O=C(COc1ccccc1)Nc1ccccc1F | -4 | 4 | 1 | -48 | / | / | /
SMILES | Beta cell apopt | 697 NFkB inh | Gli-Sufu antag | Jurkat NFkB inh | Gli antag conf | SufuKO cytotox | Wnt3a counter
CCn1nnc(NC(=O)c2sc3ccccc3c2Cl)n1 | -4 | -34 | 13 | -45 | / | / | /
COc1ccc(-c2nc3n(c(=O)c2C#N)CCS3)cc1 | -12 | 6 | 56* | -16 | 14 | 19 | -21
O=C(OCCOc1ccc(Cl)cc1)c1cc(S(=O)(=O)N2CCCCC2)ccc1N1CCOCC1 | / | / | 69* | / | 68* | 32* | 26*
CCN(CC)C1Oc2cc3c(cc2C(c2cc(OC)c(O)c(OC)c2)C1C)OCO3 (stereo not drawn) | / | / | 15 | / | / | / | /
CN1CCN(C(=O)c2cc3ccccc3[nH]2)CC1 | -2 | 8 | 53 | -11 | 14 | 14 | -7
Cc1cc(C)c(S(=O)(=O)N2CCN(C(=O)c3c(C)nn(-c4ccccc4)c3Cl)CC2)c(C)c1 | / | / | 98* | / | 32 | 19 | 0
CCOc1ccc(NS(=O)(=O)c2ccc(C(=O)N3CCCCC3)cc2)cc1 | 20 | -9 | 55* | 6 | 27 | 29* | -19
CCCCCn1c(CN2CCN(Cc3ccccc3)CC2)nc2c1c(=O)[nH]c(=O)n2C | -1 | 3 | 9 | -5 | / | / | /
CCOc1ccc(NS(=O)(=O)c2ccc3c(c2)N(C(C)=O)CCS3)cc1 | 5 | -11 | 55 | -1 | 14 | 4 | 9
CC(=O)c1c(C)[nH]c(C(=O)OCC(=O)Nc2ccc(Cl)cc2[N+](=O)[O-])c1C | 113* | -27 | 75* | 31 | 75* | 31* | 24
CCc1cc(=O)oc2cc(C)cc(OCC(=O)N[C@@H](CSCc3ccccc3)C(=O)O)c12 | / | 6 | 57* | 3 | 23 | -3 | 3
Cc1cc2cc(CN(CC3CCCO3)C(=S)NCc3ccco3)c(=O)[nH]c2cc1C (stereo not drawn) | -5 | -14 | -4 | -13 | / | / | /
CCOc1ccc2c(c1)s/c(=N\S(=O)(=O)c1ccc(OC)cc1)n2C(F)F | 4 | 3 | 55 | 10 | 11 | -1 | -5
Cc1ccc2c(c1)S/C(=C/c1ccc[n+](C)c1)N2CCO | 95* | -9 | 55* | 18 | 35 | 3 | -6
Cc1nnsc1C(=O)NC1CCCc2c1cnn2-c1ccc(F)cc1F (stereo not drawn) | 49 | 21 | 65* | 49 | 56* | 13 | -4
O=C(CC1SC(=Nc2ccc(OC(F)F)cc2)N(CCC2=CCCCC2)C1=O)Nc1ccccc1F (stereo not drawn) | / | -15 | 20 | -8 | / | / | /
Cc1cc(NC2CCCCC2)nc(NCc2ccccc2)n1 | 104* | -22 | 80* | 46 | 58* | 34* | 17
COc1cc([N+](=O)[O-])cc(/C=N/NC(=O)c2cc(C)nc3ccccc23)c1O | -3 | 7 | -3 | -20 | / | / | /
COc1ccc(N2CCN(C(=O)CNC(=O)c3ccc4ccccc4c3)CC2)cc1 | 5 | 12 | 3 | 12 | / | / | /
C=CCCc1ccc(C#N)c(SCc2c(C(=O)OCC)c3cc(OC(C)=O)c(Br)cc3n2C)n1 | 110* | -7 | 73* | 18 | 85* | 43* | 41*
Cc1ccc2cccc(OCC(=O)N(C)CC(=O)Nc3ccc(F)cc3)c2n1 | -3 | 11 | -2 | 19 | / | / | /
CCCCc1ccc(N=N/C(C(=O)Nc2cc(OC)c(NC(C)=O)cc2OC)=C(/C)O)cc1 | -3 | 4 | 64* | 15 | 16 | 4 | -40
CCC1=Nc2cc(C(=O)NCc3ccco3)ccc2Sc2ccc(Cl)cc21 | 3 | -9 | 52 | 22 | 56* | 52* | -20
COc1ccc(C)cc1-n1nnnc1SCc1cc(=O)n2cc(C)ccc2n1 | 40 | -32 | 58* | 41 | 57* | 37* | 6
